Compound activity: PubChem, National Center for Advancing Translational Sciences (NCATS)
gsp agonist: qHTS for Agonist of gsp, the Etiologic Mutation Responsible for Fibrous Dysplasia/McCune-Albright Syndrome: qHTS | gsp mutant cells, cAMP HTRF, 30 min | Potency, µM (highest dose often 76.9 µM), for inactives: at the highest dose activation (cAMP increase), usual class: activators | 340,000 compounds, 0.13% hits; active = well fitted activation curve with a large enough effect; inconclusive = small, poorly fitted or top-dose-only effect, or another doubt; inactive = no such curve, though single readings can be large or run the other way; cell line not stated here;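 also: phosphodiesterase inhibitor Ro 20-1724 added with compounds to block cAMP breakdown; potency is read from the fitted curve at half-maximal effect; nearly all actives have a fitted effect of over 60% in size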
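Cells in DMEM/10% FBS with G418 were pretreated with compounds in DMSO plus […] (300 uM stock) for 30 min at 37C. cAMP was measured by HTRF (cAMP-d2 plus anti-cAMP antibody-K) after 30 min at room temperature.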
PTHR1 agonist: qHTS for PTHR1 Agonists: Primary Screen; HEK293 GP2 PTHR1 cells, GloSensor cAMP luminescence, 1 h; Parathyroid hormone/parathyroid hormone-related peptide receptor (Homo sapiens), Q03431; Potency, µM (top dose mostly 115 µM), without a hit: top-dose activation, usual class: activators; AID 743266, 2014; 410,000 compounds, 0.075% hits; also: potency is read from the fitted curve at half-maximal effect; nearly all actives have a fitted effect of over 55% in size
Target sequence (Q03431 whole entry, looked up): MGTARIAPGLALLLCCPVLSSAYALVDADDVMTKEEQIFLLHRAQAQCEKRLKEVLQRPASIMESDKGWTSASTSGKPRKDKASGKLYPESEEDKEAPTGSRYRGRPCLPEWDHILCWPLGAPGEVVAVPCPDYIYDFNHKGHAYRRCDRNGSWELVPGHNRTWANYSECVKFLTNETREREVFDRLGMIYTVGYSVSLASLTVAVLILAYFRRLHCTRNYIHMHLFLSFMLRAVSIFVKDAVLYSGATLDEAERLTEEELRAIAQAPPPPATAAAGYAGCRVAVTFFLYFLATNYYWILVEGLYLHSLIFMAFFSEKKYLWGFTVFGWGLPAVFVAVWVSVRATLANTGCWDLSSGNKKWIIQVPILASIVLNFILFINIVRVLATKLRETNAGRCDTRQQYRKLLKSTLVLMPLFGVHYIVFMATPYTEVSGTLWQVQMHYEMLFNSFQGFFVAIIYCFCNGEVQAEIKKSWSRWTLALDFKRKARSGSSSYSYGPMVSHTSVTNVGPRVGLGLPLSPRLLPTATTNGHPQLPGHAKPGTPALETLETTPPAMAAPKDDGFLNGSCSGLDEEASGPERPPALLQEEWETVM
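HEK-293-derived GP2 cells expressing PTHR1 and a GloSensor cAMP reporter, 3,000/well, plated overnight, given luciferin plus IBMX (each 0.5 mM as added) for 1 h at 37 °C, then compound for 1 h at 37 °C. Luminescence was read after 15 min at room temperature.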
RXFP1 antagonist: qHTS Assay for Antagonists of the Relaxin Receptor RXFP1. HEK293-RXFP1, relaxin-stimulated cAMP HTRF, 30 min; stronger effect = lower value. activity change, negative = inhibition, % at 57.5 µM. 350,000 compounds, 0.59% hits. AID 1259400, 2018;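 active = activity change of -60% or lower, but not beyond a set lower limit; inconclusive = change between -60% and -40%, or beyond the set limit; inactive = change above -40%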; also: % is scaled to controls: 0 for no effect and ±100 for the full control effect
RXFP1 ag: qHTS Assay for Agonists of the Relaxin Receptor RXFP1 | Relaxin receptor 1 (Homo sapiens), Q9HBX9 | HEK293T-RXFP1 cAMP TR-FRET, 30 min; response scale: percent of porcine relaxin response, buffer zero | Potency, µM (top dose mostly 57.5 µM), without a hit: at the top dose activation, most hits filed as activators | 370,000 compounds, 0.3% hits; also: potency is read from the fitted curve at half-maximal effect; % is scaled to controls: 0 for no effect and ±100 for the full control effect; nearly all actives have a fitted effect of over 60% in size
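Agonist response is measured as cAMP accumulation in an RXFP1-transfected HEK293T line under PDE4 inhibition. Values are scaled between buffer-only and 29 nM porcine relaxin, and EC50s come from standard Hill equation fits.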
gsp antag: qHTS for Antagonists of gsp, the Etiologic Mutation Responsible for Fibrous Dysplasia/McCune-Albright Syndrome: qHTS; gsp-mutant cells, cAMP HTRF, 30 min; Potency, µM (highest dose often 76.9 µM), for the others: top-dose activity change, negative = inhibition, most hits filed as inhibitors; 340,000 compounds, 0.4% hits; AID 624288, 2012; calls by dose curve; cell line not stated here;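 also: intracellular cAMP measured with PDE inhibitor Ro 20-1724 present during compound exposure; potency is read from the fitted curve at half-maximal effect; % is scaled to controls: 0 for no effect and ±100 for the full control effect; nearly all actives have a fitted effect of over 65% in size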
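Measurement of cellular cAMP by homogeneous time-resolved fluorescence following a 30 min compound exposure at 37C. The PDE inhibitor […] was present throughout; the assay buffer was DPBS with 0.05% BSA and 0.005% Tween 20.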
* marks the source's active call; other numbers are inactive results; i = inactive; ? = inconclusive; . = no result shown; [ ] = dose if it differs, or a comment. The list is not random: actives were taken first. Their share in the collection is about 1%. Unless noted, calls follow the shape of the dose curve; as a rule, active = well fitted curve in the direction sought with a large enough effect; inconclusive = small, poorly fitted or top-dose-only effect, or another doubt; inactive = no such curve, though single readings can be large; an effect the other way counts as inactive or inconclusive.

SMILES | gsp agonist | PTHR1 agonist | RXFP1 antagonist | RXFP1 ag | gsp antag
Cc1occc1C(=O)NNC(=O)c1ccccc1C(=O)O | -4%[15.4 µM] | i | -12 | 2% | 2%
O=C1CSc2ccc(C(=O)O)cc2N1 | 28% | i | -77* | 0% | -1%
Cc1cccc(NC(=O)c2ccc3snnc3c2)c1C | . | -4% | . | -1% | .
Cc1cc(N2CCOCC2)nc2ccc(NC(=O)CCC(=O)N3CCN(c4cccc(C(F)(F)F)c4)CC3)cc12 | 3% | -31% | -12 | 0% | 40µM*
CCCCn1c(SCC(=O)Nc2ccccc2C(F)(F)F)nc2ccsc2c1=O | 11% | i | 5 | 4% | 8%
CCOC(=O)c1ccc(N2CCN(C(C)=O)CC2)c(NC(=O)c2cccnc2)c1 | 6% | ? | 0 | 7% | 50µM*
Cc1nnc(N2C(=O)C(=O)/C(=C(/O)c3ccc4c(c3)OCCO4)C2c2cccc([N+](=O)[O-])c2)s1 (centres undefined) | 12% | i | 1 | . | .
CCCc1nc(N2CCOCC2)c(C#N)c2c1CCCC2 | -2% | -5% | -21 | 2% | -1%
CC(=O)Nc1ccc(C(=O)Nc2cccc(S(=O)(=O)N(C)c3ccccc3)c2)cc1 | 13% | -37% | -7 | 1% | -18%
Cc1ccc(C)c(NC(=O)CC2NCCNC2=O)c1 (centres undefined) | . | 1% | -5 | 3% | .
Cc1cc2cc(CN3C(=O)c4ccccc4C3=O)ccc2n1C | 32µM* | -13% | 4 | 23% | 21%
Cc1ccc(/C=C2\SC(=S)N(CCC(=O)NNC(=O)c3ccccc3O)C2=O)cc1 | 15% | i | -3 | 1% | 1%
Cc1ccc(NC(=O)CSc2nnc(Cc3cccn3C)n2-c2ccc(F)cc2)c(C)c1 | 13% | i | -18 | 1% | 50µM*
O=C(CS(=O)(=O)c1ccccc1)c1cc2cc(F)ccc2oc1=O | -17% | -11% | -72* | -1% | 2%
Cc1ccc(-n2nnnc2CNC(=O)c2ccccc2)cc1C | . | 3% | -16 | 3% | .
CCCCSc1n[nH]c(=S)c2nc[nH]c12 | ? | i | 29 | . | 8%
Cc1ccc(NC(=O)CSc2ncnc3ccccc23)cc1S(=O)(=O)N1CCCCCC1 | 21%[15.4 µM] | -50% | 5 | 4% | -24%
Cc1ccc(CSc2nc3cccnc3n2Cc2ccc(C(=O)NC3CCCCC3)cc2)cc1 | . | -7% | -4 | 20µM* | .
Cc1[nH][nH]c(=O)c1C(c1ccc(Cl)cc1)c1c(C)[nH][nH]c1=O | -31% | i | -80* | -2% | 8%
O=S(=O)(c1ccc(-n2cnnn2)cc1)N1CCN(c2cccc(C(F)(F)F)c2)CC1 | . | -8% | -2 | 1% | .
CCOc1cc(/C=N/NC(=O)c2ccccn2)ccc1OC(=O)c1ccc(F)cc1 | -55% | -2% | -93* | 3% | -8%
CC[C@H](C)[C@H](N)C(=O)O | . | . | -5 | . | .
CC(COc1ccccc1)NN (centres undefined) | . | . | -11 | . | .
c1ccc(CN2CCN(c3ncnc4c3[nH]c3ccccc34)CC2)cc1 | -31% | -44% | . | 7% | 32µM*
CCOc1ccc(/C=C/c2nc(C#N)c(NC(C)c3ccccc3)o2)cc1 (centres undefined) | . | -47% | 0 | 11% | .
SMILES | gsp agonist | PTHR1 agonist | RXFP1 antagonist | RXFP1 ag | gsp antag
CCc1ccc(NC(=O)C2CCN(c3nnc(-n4c(C)ccc4C)s3)CC2)cc1 | . | -82% | 1 | 10% | .
COc1ccc(NC(=O)Nc2cccc(OCc3cc(=O)n4cccc(C)c4n3)c2)c(OC)c1 | . | i | -4 | 1% | .
COc1ccc(OC)c(C2CC(=O)c3c([nH]c(C(=O)OCC4CCCO4)c3C)C2)c1 (centres undefined) | -47% | -63% | . | 1% | 40µM*
Cc1nc2ccccc2c(N)c1C(=O)/C=C/c1ccccc1 | ? | -96% | -83* | -1% | 3%
COc1ccc(-n2c(=S)[nH]c3c(sc(=S)n3-c3ccccc3)c2=O)c(OC)c1 | 9%[15.4 µM] | -24% | -22 | 3% | -14%
O=S(=O)(Nc1ccccn1)c1ccc(-n2cccn2)cc1 | ? | -15% | -108* | -3% | 2%
CN(C(=O)c1cncc(Br)c1)c1c(N)n(Cc2ccccc2)c(=O)[nH]c1=O | 8%[15.4 µM] | -12% | -70* | 0% | 4%
CC(=O)N1CCc2cc(S(=O)(=O)NCCC(=O)N3CCc4ccccc4C3)ccc21 | 13% | i | 1 | 0% | 40µM*
O=C(Cc1ccc(F)cc1)Nc1nc(-c2ccc(F)c(F)c2)cs1 | -1% | -93% | -88* | 0% | ?
COc1cc(C2C(C#N)=C(N)Oc3c2ccc2ccccc32)ccc1OCC(=O)Nc1cccc(C)c1 (centres undefined) | 25%[15.4 µM] | -13% | -78* | -2% | 2%
COc1cc([N+](=O)[O-])ccc1NC(=O)N1CCC2(CC1)Nc1ccccc1-n1cccc12 | . | -12% | -17 | 0% | .
COc1ccc(CCNC(=O)c2ccc(CS(=O)(=O)c3ccc(Cl)cc3)o2)cc1OC | -21% | -16%[57.5 µM] | 6 | -2% | 40µM*
N#CC(C#N)=NNc1ccc(S(=O)(=O)N2CCCCC2)cc1 | 6% | -22% | -36 | -1% | 25µM*
CCOC(=O)N1CCN(S(=O)(=O)c2c(C)nc3scc(C)n3c2=O)CC1 | ? | i | 18 | 14µM* | -24%
NS(=O)(=O)c1ccc(NNC(=O)c2ccccc2)cc1 | 1% | -10% | 1 | 0% | 7%
COc1ccc(-c2csc(NC(=O)c3ccc(C(C)(C)C)cc3)c2C(=O)O)cc1 | -1%[15.4 µM] | -29% | -26 | . | 32µM*
Cc1ccccc1C(=O)Nc1c(C)nc(Nc2ccccc2)nc1Nc1ccccc1 | . | -26% | . | 1% | .
COc1ccc(NS(=O)(=O)c2ccc(O)c(NC(=O)c3ccc(S(=O)(=O)N4CCCC4)cc3)c2)cc1 | -15% | i | -60* | -1% | -5%
O=C(Nc1ccc2nc(SCC(=O)N3CCOCC3)sc2c1)c1ccccc1Cl | . | -57% | -64* | 0% | .
CC(=O)c1ccc(-n2c(CCC(=O)O)ccc2-c2ccc(Br)cc2)cc1 | ? | -22% | 3 | 1% | 0.89µM*
O=Cc1ccc(O)c(O)c1O | . | . | -5 | . | .
